Laboratory results published in PubChem BioAssay AID1663 (Broad Institute, 2009).
Among all 300,000 compounds or so, about 660 (0.22%) were called active. Only a selection was taken, and actives are over-represented in it overall. A number with no mark means an inactive call.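 Rule for the calls: active = mean replicate score, as percent of positive control, at or above 50; inconclusive = mean below 50 but at least one replicate at or above 50; inactive = mean and every replicate below 50.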

assay: blockers of SFLLRN-triggered platelet ATP release – cell-based, MLPCN, human platelets, primary screen (AID 1663); conditions: human platelet-rich plasma, SFLLRN dense granule ATP release, luminescence; hits give high values;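 compounds screened at 7.5 µM in platelet-rich plasma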

Structure (SMILES)	inhibition
COc1ccccc1NC(=O)Nc1nnc(Cc2ccc(F)cc2)s1	1.62%
Cc1c(Cl)cccc1NC(=S)NCC(O)c1ccccc1 (stereo unspecified)	3.98%
CCCCNC(=O)C1(c2ccc(OC)cc2)CCOCC1	4.45%
CCOc1ccc(C(=O)Nc2cccc(SC)c2)cc1	25.4%
O=C(CN1CCOCC1)N1CCCc2c1c(=O)oc1ccc(OCc3ccccc3)cc21	-1.74%
CC[n+]1cc(C)ccc1/C=C/c1ccc(N(C)C)cc1	9.22%
Cn1cc([N+](=O)[O-])c(C(=O)Nc2ccc3c(c2)OCCO3)n1	31.8%
CCOC(=O)Cc1cc(=O)[nH]c(/N=C(\N)Nc2ccc(OC)cc2)n1	8.61%
C=CCNCCCCOc1ccccc1	3.06%
Cc1ccnc(NC(=O)CNC(=O)c2ccccc2)c1	-2.51%
CCOc1ccc(C(=O)Nc2ccc(S(=O)(=O)NCC3CCCO3)cc2)cc1OCC (stereo unspecified)	-1.27%
COc1ccc(S(=O)(=O)NCCCc2ccccc2)cc1	16%
CCOc1ccc(C2C3=C(CCCC3=O)N(CC(=O)O)C3=C2C(=O)CCC3)cc1	-23.7%
Cn1c(-c2ccco2)nc2cc3ccccc3cc21	66.2% (active)
CCC(C)(C)NC(=O)CN(C(=O)CCC(=O)Nc1cc(C)ccn1)c1ccc2c(c1)OCCO2	0.138%
Cc1ccc(S(=O)(=O)c2nc(NCCCn3ccnc3)sc2Cl)cc1	-1.94%
Cc1ccc(OCC(=O)Oc2ccccc2[N+](=O)[O-])cc1	-2.97%
COc1cc(SC)ccc1C(=O)Nc1cc(C)ccn1	5.66%
CCN1CCN(C(=O)C2CCCN(S(=O)(=O)c3ccc(OC)c(OC)c3)C2)CC1 (stereo unspecified)	5.04%
COC(=O)c1c(NC(=O)CN2C(=O)NC(CCc3ccccc3)C2=O)sc2c1CCCCC2 (stereo unspecified)	-0.263%
COc1ccc(NC(=O)c2cc(-c3ccc(C)cc3)on2)cc1	7.98%
Cc1nn(CC(=O)NCC2CCCO2)c(=O)c2cc3ccccc3n12 (stereo unspecified)	-4.75%
CCCC(=O)Nc1cccc(NC(=S)NC(=O)C(C)Oc2ccc(Cl)cc2Cl)c1 (stereo unspecified)	4.37%
Cc1cccc(N2CC(C)Cn3c2nc2c3c(=O)n(CC(=O)OCc3ccccc3)c(=O)n2C)c1 (stereo unspecified)	55.7% (active)
CCOC(=O)C1C(c2ccc(Cl)cc2)NC(=S)NC1(O)C(F)(F)F (stereo unspecified)	-3.31%
Cc1cnc(NC(=O)c2ccc(Cl)nc2)s1	-2.29%
